Measurements published in the supplement of paper PMC13380429.

Legend:
[1] = tested on: Vero E6 infected with SARS-CoV-2; test: morphology score (similarity to uninfected cells); higher = more like uninfected cells; details: 24 h
[2] = tested on: Vero E6 infected with SARS-CoV-2; test: SARS-CoV-2 infection rate relative to infected DMSO; higher = more infection, active = 60 or less; details: 24 h

O=C(/C=C\n1cnc(-c2cc(C(F)(F)F)cc(C(F)(F)F)c2)n1)NNc1cnccn1 [selinexor] (10 µM)
morphology score [1]: -0.235
SARS-CoV-2 infection rate [2]: 106% (inactive)

Oc1ccnc2cc(Cl)ccc12 [chloroxoquinoline] (10 µM)
morphology score [1]: 0.159
SARS-CoV-2 infection rate [2]: 99.5% (inactive)

N=C(N)NC(=O)c1nc(Cl)c(N)nc1N [amiloride] (10 µM)
morphology score [1]: 0.1
SARS-CoV-2 infection rate [2]: 98% (inactive)

CCCCNc1nc(N)c2[nH]c(=O)n(Cc3ccc(OCCN(C)C)nc3)c2n1 (10 µM)
morphology score [1]: 0.0113
SARS-CoV-2 infection rate [2]: 103% (inactive)

C[C@]12CC[C@H](O)C[C@H]1CC[C@@H]1[C@@H]2C[C@@H](O)[C@]2(C)[C@@H](C3=CC(=O)OC3)CC[C@]12O [digoxigenin] (0.833333 µM)
morphology score [1]: -0.000579
SARS-CoV-2 infection rate [2]: 99.5% (inactive)

CN(CCOc1ccc(CC2SC(=O)NC2=O)cc1)c1ccccn1 (centres undefined) [rosiglitazone] (10 µM)
morphology score [1]: 0.279
SARS-CoV-2 infection rate [2]: 92.5% (inactive)

CCN(CC)Cc1nccn1-c1ccc([N+](=O)[O-])cc1C(=O)c1ccccc1Cl [nizofenone] (10 µM)
morphology score [1]: 0.148
SARS-CoV-2 infection rate [2]: 98% (inactive)

O=C(O)c1ccc(/C=C2\SC(=S)N(c3cccc(C(F)(F)F)c3)C2=O)cc1 (10 µM)
morphology score [1]: 0.125
SARS-CoV-2 infection rate [2]: 108% (inactive)

CC(C)n1cnc2c(C(=O)N[C@H]3CN4CCC3CC4)cc(Cl)cc21 (10 µM)
morphology score [1]: 0.38
SARS-CoV-2 infection rate [2]: 85% (inactive)

COc1ccc(C(=O)N2CCCC2=O)cc1 [aniracetam] (10 µM)
morphology score [1]: 0.0647
SARS-CoV-2 infection rate [2]: 106% (inactive)

CCC(=O)NS(=O)(=O)c1ccc(-c2c(-c3ccccc3)noc2C)cc1 [parecoxib] (10 µM)
morphology score [1]: 0.0867
SARS-CoV-2 infection rate [2]: 106% (inactive)

CCCCCCCCCCCC[N+](C)(C)CCOc1ccccc1 [domiphen] (10 µM)
morphology score [1]: 0.0254
SARS-CoV-2 infection rate [2]: 87% (inactive)

CCOc1nc2cccc(C(=O)O)c2n1Cc1ccc(-c2ccccc2-c2noc(=O)[nH]2)cc1 [azilsartan] (10 µM)
morphology score [1]: 0.0851
SARS-CoV-2 infection rate [2]: 109% (inactive)

C#C[C@]1(O)CC[C@H]2[C@@H]3CCc4cc(OC5CCCC5)ccc4[C@H]3CC[C@@]21C [quinestrol] (10 µM)
morphology score [1]: -0.0318
SARS-CoV-2 infection rate [2]: 102% (inactive)

Nc1nc(N)nc(NC2CC2)n1 [cyromazine] (10 µM)
morphology score [1]: 0.128
SARS-CoV-2 infection rate [2]: 86.5% (inactive)

Cc1nc2ccc(Oc3ccc(F)cc3)cc2c(=O)n1C[C@H]1CCCN(C(C)C)C1 (10 µM)
morphology score [1]: 0.295
SARS-CoV-2 infection rate [2]: 76% (inactive)

CC[C@H](C)C(=O)O[C@H]1C[C@H](O)C=C2C=C[C@H](C)[C@H](CC[C@@H](O)C[C@@H](O)CC(=O)O)[C@H]21 (10 µM)
morphology score [1]: 0.0616
SARS-CoV-2 infection rate [2]: 106% (inactive)

CCOC(=O)[C@H]1O[C@@H]1C(=O)N[C@@H](CC(C)C)C(=O)NCCC(C)C [aloxistatin] (10 µM)
morphology score [1]: 0.331
SARS-CoV-2 infection rate [2]: 90% (inactive)

OCCNCCCOc1cccc(Cl)c1Cl (0.833333 µM)
morphology score [1]: 0.093
SARS-CoV-2 infection rate [2]: 112% (inactive)

CCc1ccc(/C=C2/SC(=S)NC2=O)cc1 (10 µM)
morphology score [1]: 0.0397
SARS-CoV-2 infection rate [2]: 92.5% (inactive)

Cc1cc(C)c(Nc2ccnc(Nc3ccc(C#N)cc3)n2)c(C)c1 [dapivirine] (0.833333 µM)
morphology score [1]: 0.07
SARS-CoV-2 infection rate [2]: 114% (inactive)

Nc1ccc2cc3ccc(N)cc3nc2c1 [proflavine-hemisulfate] (0.833333 µM)
morphology score [1]: 0.26
SARS-CoV-2 infection rate [2]: 80.5% (inactive)

NC[C@H](O)c1ccc(O)c(O)c1 [norepinephrine] (10 µM)
morphology score [1]: -0.067
SARS-CoV-2 infection rate [2]: 109% (inactive)

COc1ccc2[nH]c([S@@+]([O-])Cc3ncc(C)c(OC)c3C)nc2c1 [esomeprazole] (10 µM)
morphology score [1]: -0.181
SARS-CoV-2 infection rate [2]: 110% (inactive)

CC(C)(C)[C@]1(O)CC2OC(=O)CC23C(=O)OC2OC(=O)[C@H](O)C231 (some centres undefined) [bilobalide] (10 µM)
morphology score [1]: 0.0342
SARS-CoV-2 infection rate [2]: 110% (inactive)

Cc1ccc(O)c(N=Nc2ccccc2)n1 (10 µM)
morphology score [1]: 0.26
SARS-CoV-2 infection rate [2]: 81% (inactive)

O=C(O[C@H]1[C@H](OC(=O)c2cccnc2)[C@@H](OC(=O)c2cccnc2)[C@H](OC(=O)c2cccnc2)[C@@H](OC(=O)c2cccnc2)[C@H]1OC(=O)c1cccnc1)c1cccnc1 [inositol-hexanicotinate] (10 µM)
morphology score [1]: 0.0225
SARS-CoV-2 infection rate [2]: 109% (inactive)

C=C[C@@H]1C[C@]1(NC(=O)[C@@H]1C[C@@H]2CN1C(=O)[C@H](C(C)(C)C)NC(=O)O[C@@H]1C[C@H]1CCCCCc1nc3ccc(OC)cc3nc1O2)C(=O)NS(=O)(=O)C1CC1 [grazoprevir] (10 µM)
morphology score [1]: 0.0897
SARS-CoV-2 infection rate [2]: 109% (inactive)

N[C@H](C(=O)O)c1ccc(O)c(C(=O)O)c1 [3-carboxy-4-hydroxyphenylglycine-(S)] (10 µM)
morphology score [1]: 0.115
SARS-CoV-2 infection rate [2]: 95% (inactive)

COc1ccc(-c2cc(=O)c3c(OC)c(OC)c(OC)c(OC)c3o2)cc1OC [nobiletin] (10 µM)
morphology score [1]: 0.322
SARS-CoV-2 infection rate [2]: 110% (inactive)

NC(=O)NC1NC(=O)NC1=O (centres undefined) [allantoin] (10 µM)
morphology score [1]: -0.0426
SARS-CoV-2 infection rate [2]: 104% (inactive)

NS(=O)(=O)c1cc(C(=O)O)c(NCc2ccco2)cc1Cl [furosemide] (10 µM)
morphology score [1]: 0.0455
SARS-CoV-2 infection rate [2]: 98% (inactive)

CNC(=O)N(C)N=O [nitrosodimethylurea] (10 µM)
morphology score [1]: 0.0639
SARS-CoV-2 infection rate [2]: 106% (inactive)

NCC(=O)O (10 µM)
morphology score [1]: 0.146
SARS-CoV-2 infection rate [2]: 104% (inactive)

CC/C(=C(/c1ccc(/C=C/C(=O)O)cc1)c1ccc2[nH]ncc2c1)c1ccc(F)cc1Cl (10 µM)
morphology score [1]: 0.0792
SARS-CoV-2 infection rate [2]: 103% (inactive)

CC(O)CC(=O)O (stereo not drawn) [beta-hydroxybutyrate] (10 µM)
morphology score [1]: -0.0603
SARS-CoV-2 infection rate [2]: 116% (inactive)

CC[C@H](C)C[C@H](C)CCCCCCCCC(=O)N[C@H]1C[C@@H](O)[C@@H](NCCN)NC(=O)[C@@H]2[C@@H](O)CCN2C(=O)[C@H]([C@H](O)CCN)NC(=O)[C@H]([C@H](O)[C@@H](O)c2ccc(O)cc2)NC(=O)[C@@H]2C[C@@H](O)CN2C(=O)[C@H]([C@@H](C)O)NC1=O [caspofungin] (10 µM)
morphology score [1]: -0.0128
SARS-CoV-2 infection rate [2]: 108% (inactive)

Nc1c2c(nc3c1CCC3)CCCC2 [ipidacrine] (10 µM)
morphology score [1]: 0.22
SARS-CoV-2 infection rate [2]: 83.5% (inactive)

Cn1cc(C[C@@H](N)C(=O)O)c2ccccc21 [indoximod] (10 µM)
morphology score [1]: 0.183
SARS-CoV-2 infection rate [2]: 110% (inactive)

Cc1cn(-c2cc(NC(=O)c3ccc(C)c(Nc4nccc(-c5cccnc5)n4)c3)cc(C(F)(F)F)c2)cn1 [nilotinib] (10 µM)
morphology score [1]: 0.334
SARS-CoV-2 infection rate [2]: 96.5% (inactive)

Cc1cccc(OCC(O)CNC(C)(C)C)c1C (centres undefined) [xibenolol] (10 µM)
morphology score [1]: 0.0955
SARS-CoV-2 infection rate [2]: 97.5% (inactive)

COc1cc(C[C@@H]2NCCc3cc(O)c(O)cc32)cc(OC)c1OC [trimethoquinol] (10 µM)
morphology score [1]: 0.0323
SARS-CoV-2 infection rate [2]: 99.5% (inactive)

O=C(O)C1=C(CSc2nnnn2CS(=O)(=O)O)CS[C@@H]2[C@H](NC(=O)[C@H](O)c3ccccc3)C(=O)N12 [Cefonicid (sodium)] (10 µM)
morphology score [1]: -0.0671
SARS-CoV-2 infection rate [2]: 112% (inactive)

CN1CCN(CCOc2cc(OC3CCOCC3)c3c(Nc4c(Cl)ccc5c4OCO5)ncnc3c2)CC1 [saracatinib] (10 µM)
morphology score [1]: -0.132
SARS-CoV-2 infection rate [2]: 110% (inactive)

COc1cc(S(C)(=O)=O)ccc1Nc1nc2ccc(-c3ccc(NC(=O)[C@H](C)c4ccc(F)cc4)cc3)cn2n1 (10 µM)
morphology score [1]: -0.122
SARS-CoV-2 infection rate [2]: 105% (inactive)

O=[N+]([O-])c1cc2nc(O)c(O)nc2cc1[N+](=O)[O-] (10 µM)
morphology score [1]: 0.165
SARS-CoV-2 infection rate [2]: 100% (inactive)

Nc1ncnc2[nH]nc(Nc3ccc(F)cc3)c12 (0.833333 µM)
morphology score [1]: -0.00281
SARS-CoV-2 infection rate [2]: 95.5% (inactive)

CCN1CCN(c2cc3c(cc2F)c(=O)c(C(=O)O)cn3C2CC2)CC1 [enrofloxacin] (10 µM)
morphology score [1]: 0.0599
SARS-CoV-2 infection rate [2]: 112% (inactive)

O=C(Nc1cccc(Cl)c1)c1ccccn1 (10 µM)
morphology score [1]: 0.228
SARS-CoV-2 infection rate [2]: 106% (inactive)

NC(=O)Nc1cc(-c2cccc(F)c2)sc1C(=O)N[C@H]1CCCNC1 (0.833333 µM)
morphology score [1]: 0.11
SARS-CoV-2 infection rate [2]: 106% (inactive)

N[C@@H]1CN(c2c(F)cc3c(=O)c(C(=O)O)cn([C@@H]4C[C@@H]4F)c3c2Cl)CC12CC2 [sitafloxacin] (10 µM)
morphology score [1]: -0.0334
SARS-CoV-2 infection rate [2]: 106% (inactive)

O=C1NCCNC1c1cccs1 (centres undefined) [tenilsetam] (10 µM)
morphology score [1]: 0.095
SARS-CoV-2 infection rate [2]: 106% (inactive)
